Data reported in PubChem BioAssay (NCATS).
Records with an inconclusive call do not appear. Values without a mark were called inactive. Calls of active or inactive are those of the source. Calls come from the whole dose curve; as a rule, active = well fitted cell-killing curve with a large enough effect; inconclusive = small, poorly fitted or top-dose-only effect, or effect the other way; inactive = no such curve, though single readings can be large or run the other way.

Assay: Viability qHTS for spleen associated tyrosine kinase inhibitor (SYKi) drug resistant MV4-11 cells (AID 1963824); note: nearly all actives have a fitted effect of over 35% in size
Details: SYKi-resistant MV4-11 viability, CellTiter-Glo, 72 h; series mostly up to 45 µM; viability, % of control: at the top concentration
Outline: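 SYK inhibitor-resistant MV4-11 AML cells, 500 per well, added to predispensed compounds and incubated 72 hr at 37 C, 5% CO2. Viability measured by CellTiter-Glo luminescence after 10 min at room temperature.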
Potency is the fitted concentration of half-maximal effect.

Row | SMILES | Potency | viability, % of control
1 | Cc1nc(C)c(CN2CCN(C(c3ccc(F)cc3)c3ccc(F)cc3)CC2)nc1C | 14.8 µM (active) | 
2 | COC(=O)N1CCC(n2ncc3c(N4CCOCC4)nc(-c4ccc(NC(=O)Nc5ccc(CO)cc5)cc4)nc32)CC1 | 0.0184 µM (active) | 
3 | OC[C@H]1O[C@@H](Oc2cc(O)cc(-c3cc4ccc(O)cc4o3)c2)[C@H](O)[C@@H](O)[C@@H]1O | 4.47 µM (active) | 
4 | COc1cc(N(C)CCN(C)C)c(N)cc1Nc1nccc(-c2cn(C)c3ccccc23)n1 | 10.3 µM (active) | 
5 | C[C@@H]1O[C@@H](O[C@H]2[C@@H]3C=CO[C@@H](O[C@@H]4O[C@H](CO)[C@@H](O)[C@H](O)[C@H]4O)[C@@H]3[C@@]3(CO)O[C@@H]23)[C@H](O)[C@H](OC(=O)/C=C/c2ccccc2)[C@H]1O | 6.11 µM (active) | 
6 | OC[C@H]1O[C@@H](OCc2ccccc2)[C@H](O[C@@H]2OC[C@@H](O)[C@H](O)[C@H]2O)[C@@H](O)[C@@H]1O |  | 93.5% [at 17.3 µM]
7 | Cc1c(O)cc2c(c1O)COC1(O)CCCOC21 (stereo not given) |  | 111%
8 | CNC(=O)c1ccc(-c2cnc3cnc(C(=O)N(C)c4ccc(Cl)cc4)cn23)cc1 | 18.4 µM (active) | 
9 | CCCSc1nc(NC2CC2c2ccc(F)c(F)c2)c2nnn(C3CC(OCCO)C(O)C3O)c2n1 (stereo not given) | 20.6 µM (active) | 
10 | COc1cc(Br)c(S(=O)(=O)Nc2ccc(Cl)c(O[C@@H]3CCN(C)C3)c2)cc1OC | 6.51 µM (active) | 
11 | C=C1C(=O)O[C@@H]2[C@H]3O[C@]3(C)CC/C=C(\C)CC[C@@H]12 | 1.86 µM (active) | 
12 | CC(C)S(=O)(=O)Nc1ccc(F)c(C(=O)c2c[nH]c3ncc(-c4cccnc4)cc23)c1F | 2.91 µM (active) | 
13 | C=CC(=O)N[C@H]1CCOC[C@H]1Nc1ncc2cc(-c3c(Cl)c(OC)cc(OC)c3Cl)ccc2n1 | 20.9 µM (active) | 
14 | COc1ccc(C2(O)CCC(N3CC[C@@H](NC(=O)CNC(=O)c4cccc(C(F)(F)F)c4)C3)CC2)cn1 (stereo not given in full) |  | 56.7%
15 | CC(=O)OCC1OC(O[C@H]2CC[C@]34C[C@]35CC(O)[C@]3(C)[C@@H]([C@H](C)CC/C=C(\C)C(=O)O)C(O)C[C@@]3(C)C5CC[C@H]4C2(C)C)C(O)C(O)C1OC1OCC(O)C(O)C1O (stereo not given in full) |  | 79.7% [at 9.25 µM]
16 | CC(C)c1cc(-c2ccc(F)c3ccccc23)nc(N)n1 | 5.17 µM (active) | 
17 | Fc1ccc2c(CCNCc3cccc(OCC(F)(F)C(F)F)c3)c[nH]c2c1 | 16.4 µM (active) | 
18 | C=C[C@](C)(CC/C=C(\C)C(=O)O)O[C@@H]1OC[C@H](O)[C@H](O)[C@H]1O |  | 81.4%
19 | COc1ccc2[nH]c3c(c2c1)CCN[C@]31CS[C@@H]2c3c(OC(C)=O)c(C)c4c(c3[C@H](COC1=O)N1[C@@H]2[C@H]2c3c(cc(C)c(OC)c3O)C[C@@H]([C@@H]1O)N2C)OCO4 | 0.0011 µM (active) | 
20 | CC(=O)OCC(=O)[C@@]12O[C@@H]1C[C@H]1[C@@H]3CC=C4C[C@@H](O)CC[C@]4(C)[C@H]3CC[C@@]12C | 18.4 µM (active) | 

Row | SMILES | Potency | viability, % of control
21 | CC1OC(OC2C(CO)OC(OCC3OC(OC(=O)C45CCC(C)(C)CC4C4=CCC6C7(C)CCC(OC8OC(CO)C(O)C(OC9OC(CO)C(O)C(O)C9O)C8O)C(C)(C)C7CCC6(C)C4(C)CC5)C(O)C(O)C3O)C(O)C2O)C(O)C(O)C1OC1OC(CO)C(O)C(O)C1O (stereo not given) |  | 88.5% [at 9.25 µM]
22 | CC1OC(OC2C(O)COC(O[C@@H]3[C@@H](O)[C@@H](O)[C@H](OC4C(OC(=O)[C@]56CCC(C)(C)CC5C5=CCC7[C@@]8(C)C[C@H](O)[C@H](OC9OC(CO)C(O)C(O)C9O)[C@@](C)(CO)C8[C@H](O)C[C@@]7(C)[C@]5(C)CC6)OCC(O)C4O)O[C@H]3C)C2O)C(O)C(O)C1O (stereo not given in full) | 1.23 µM (active) | 
23 | C=C1C(=O)O[C@@H]2[C@H]1CCC(C)=C1CCC(=O)O[C@]12C | 2.59 µM (active) | 
24 | N=C1N=C(N)c2cc3ccccc3cc21 | 38.6 µM (active) | 
25 | CSCC[C@H](NC(=O)[C@H](CO)NC(=O)[C@H](CCC(=O)O)NC(C)=O)C(=O)N[C@H](C=O)CC(=O)O | 1.5 µM (active) | 
26 | C/C=C(\C)C(=O)O[C@H]1C=C(CO)C(=O)[C@H](OC(C)=O)[C@H]1C(C)C | 1.8 µM (active) | 
27 | COC(=O)C1=COC(O[C@@H]2O[C@H](CO)[C@@H](O)[C@H](O)[C@H]2O)[C@H]2[C@@H]1[C@H](OC(=O)CCc1ccc(O)cc1)C[C@]2(C)O (stereo not given in full) |  | 96% [at 17.3 µM]
28 | CN(C)c1nc(NC2CCC(NCCc3ccc(Br)cc3OC(F)(F)F)CC2)nc2ccccc12 (stereo not given) | 0.651 µM (active) | 
29 | C1CCC[C@H]2CCCN3CC[C@@H](CCCCCC[C@@H]4CCCN5CC[C@@H](CC1)O[C@@H]45)O[C@@H]23 |  | 87.9% [at 0.177 µM]
30 | OC[C@H]1O[C@@H](O[C@H]2[C@H](OCc3ccccc3)O[C@H](CO[C@@H]3OC[C@@H](O)[C@H](O)[C@H]3O)[C@@H](O)[C@@H]2O)[C@H](O)[C@@H](O)[C@@H]1O |  | 72.1% [at 17.3 µM]
31 | CC1CC(=O)[C@]2(O)C(C(=O)OCCc3ccc(O)c(O)c3)=CO[C@@H](O[C@@H]3O[C@H](CO)[C@@H](O)[C@H](O)[C@H]3O)[C@H]12 (stereo not given in full) |  | 82.4% [at 17.3 µM]
32 | CO[C@H]1/C=C\O[C@@]2(C)Oc3c(C)c(O)c4c(O)c(c(/C=N\N5CCN(C6CCCC6)CC5)c(O)c4c3C2=O)NC(=O)/C(C)=C\C=C/[C@H](C)[C@H](O)[C@@H](C)[C@@H](O)[C@@H](C)[C@H](OC(C)=O)[C@@H]1C | 10 µM (active) | 
33 | C=C(C)[C@@H]1CC[C@]2(C(=O)O)CC[C@]3(C)C(CCC4[C@]5(C)C(CC[C@]43C)C(C)(C)[C@@H](O)[C@@H]5C(=O)O)C12 (stereo not given in full) |  | 87.1% [at 17.3 µM]
34 | CC(=O)OC[C@@]12[C@H](O)C[C@@H](C)[C@]3(C[C@@H](c4ccoc4)OC3=O)[C@H]1C[C@H](O)C[C@]21CO1 |  | 70.7% [at 17.3 µM]
35 | CCn1c(-c2nonc2N)nc2cncc(C(=O)N3CC[C@H](N)C3)c21 | 8.2 µM (active) | 
36 | COc1ccc(N2CCOCC2)c2sc(NC(=O)N3CCC(C)(O)CC3)nc12 |  | 88.1%
37 | CC(C)(O)C1CC=C(C(=O)OCC2OC(Oc3c(O)cc(C(=O)O)cc3O)C(O)C(O)C2O)CC1 (stereo not given) |  | 104% [at 17.3 µM]
38 | NC(=O)C1=CC2C3C=CC2C(OC3=O)O1 (stereo not given) | 26.6 µM (active) | 
39 | CC(C)S(=O)(=O)c1ccc2nccc(Nc3ccc4scnc4c3)c2c1 | 16.4 µM (active) | 
40 | COc1ccc(CC(NC(C)=O)C(=O)O)cc1 (stereo not given) |  | 99.3%
